Results taken from PubChem BioAssay (NCI).
About 83,000 compounds went through this panel and 20% of them were active in at least one assay; those are over-represented in the sample as a whole.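 Cell lines were cultured in 96-well plates, exposed to a single compound concentration, and assessed for percent growth 48 hours later.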 Activity calls are given as the source filed them. Rule for the calls: active = growth percent below 10; inactive = the rest.

These compounds were tested on HL-60(TB) leukemia (assay: NCI-60 one-dose screen, 48 h (100 = growth as untreated, 0 = no growth, -100 = all killed)). Conditions: 10 µM unless noted.

Structure (SMILES) | growth
N#C/C(=C\c1ccccc1Cl)c1cc2ccccc2[nH]1 | 98.8% (inactive)
Cc1nc2sc(C(=O)Nc3cccc4c3OCCO4)c(N)c2cc1C(C)O (stereo not given) | 8.35% (active)
CC(=O)C(C(C)=O)C(c1ccccc1)C(C(C)=O)C(C)=O | 98.5% (inactive)
CC1(C)NC(=S)NC1=O | 89.9% (inactive)
CCn1cnc(C[C@H](NC(=O)[C@@H](NC(=O)Nc2cc(C(F)(F)F)cc(C(F)(F)F)c2)C(C)C)C(=O)OC)c1 | -75.7% [100 µM] (active)
CCN(CCC#N)c1ccccc1 | 98.1% (inactive)
CC1=CCC[C@@H]2C1(C)CC[C@H](C)[C@@]2(C)CC1=CC(=O)C(SC(C)(C)C)=CC1=O (stereo not given in full) | 56.4% (inactive)
Cc1ccc2c(c1)C(C)Cc1c(ncnc1-n1cnc3ccccc31)N2C (stereo not given) | -19.1% (active)
Nc1c(C(=O)Nc2ccncc2)sc2nc3c(cc12)CCCCCCCC3 | -54.9% (active)
Cc1ccc(-n2nnc(C3=NCCc4c3[nH]c3ccc(Cl)cc43)c2C)cc1 | 39.4% (inactive)
N/C(=N\c1nc2ccccc2s1)NC(=NC1CCCCC1)NC1CCCCC1 | -36.3% (active)
COc1cccc(-c2nc3sccn3c2-c2ccnc(NCCNS(=O)(=O)c3cccc(Cl)c3)c2)c1 | 15.6% (inactive)
CCN(CC)Cc1cc(Nc2cc(C(F)(F)F)c(C#N)c3nc4ccccc4n23)ccc1O | -10.9% (active)
CCOC(=O)c1cnn2c3ccccc3n(S(=O)(=O)c3ccc(OC)cc3)c12 | 4.77% (active)
Cc1cccc(NC(=O)[C@@H]2c3ccccc3C(=O)N(c3ccc(Cl)cc3)[C@H]2c2ccc(Cl)cc2)n1 | 36.2% (inactive)
COc1ccccc1OCC(=O)N1CCCCCC1 | 93.6% (inactive)
CCCCn1c(=O)c(-c2cc(-c3ccc(Cl)cc3)nc(-c3ccc(Cl)cc3)c2)cc2ccc(Cl)cc21 | 100% (inactive)
N#Cc1c(NC(=O)c2ccco2)[n+]([O-])c2cc(F)c(F)cc2[n+]1[O-] | 38% (inactive)
CCC(=O)Oc1ccc(/C(=C(\C)c2ccccc2)c2ccc(OCCN3CCCCC3)cc2)cc1 | 68.2% (inactive)
O=C1c2ccccc2C(=O)c2c1ccc(C(=O)O)c2[N+](=O)[O-] | 65.1% (inactive)

Structure (SMILES) | growth
NC1N=C(SCC(=O)N2CCN(c3cc4c(cc3F)c(=O)c(C(=O)O)cn4C3CC3)CC2)NC(=O)/C1=C/c1ccc(Cl)cc1 (stereo not given) | 102% (inactive)
CC(=O)OC1CC2CCC1(C)C2(C)C (stereo not given) | 103% (inactive)
C=C1CC[C@@H](C(=O)OC)Cc2nc(C)ccc21 | 100% (inactive)
CCCC(=O)NNc1[nH]c(-c2ccc(OC)cc2)cc1C(=O)OCC | -27.7% (active)
Cc1ccc(/C=C(/C#N)n2nnc3ncccc32)cc1 | 0.0853% (active)
CCCCCCC(CC#N)(CCC)CCCC (stereo not given) | 112% (inactive)
CCNC(=O)Oc1ccc(/C(=C(\C)c2ccccc2)c2ccc(OCCN(CC)CC)cc2)cc1 | 52.5% (inactive)
COc1ccc2c(c1)O/C(=C\c1ccc([N+](=O)[O-])s1)C2=O | 7.46% (active)
Nc1ccc(S(=O)(=O)Nc2ccsc2-c2nc(-c3ccccc3)no2)cc1 | 35.1% (inactive)
CCC(C)C(N)C(=O)NC(CC(N)=O)C(=O)NC(CC(C)C)C(=O)NC(CCCCN)C(=O)NC(C)C(=O)NC(CC(C)C)C(=O)NC(C)C(=O)NC(C)C(=O)NC(CC(C)C)C(=O)NC(C)C(=O)NC(CCCCN)C(=O)NC(CCCCN)C(=O)NC(C(=O)NC(CC(C)C)C(N)=O)C(C)CC (stereo not given) | 56.1% (inactive)
O=Cc1c[nH]c2ccc(NC(=O)OCc3ccccc3)cc12 | 200% (inactive)
ClC(Cl)c1nc(-c2ccccc2)nc2cc(-c3ccccc3)nn12 | 94.9% (inactive)
CCOC(=O)NCCCC(=O)NCCc1ccccc1 | 102% (inactive)
O=C(O)c1cn(C2CC2)c2cc(N3CCN(C(=O)N4CCOCC4)CC3)c(F)cc2c1=O | 90.3% (inactive)
N=C(N)c1ccc(-c2ccc(-c3ccccc3)o2)o1 | -17% (active)
Cc1ccc(C)c2c(C)c(C(=O)Nc3cccc(-n4cccn4)c3)oc12 | 87.9% [50 µM] (inactive)
CCN(CC)Cc1cc(Nc2ccnc3cc(Cl)ccc23)ccc1OC | 86% (inactive)
C=C(C)[C@@H]1CC[C@]2(CNCCO)CC[C@]3(C)[C@H](CC[C@@H]4[C@@]5(C)CCC(N)[C@@](C)(CO)[C@@H]5CC[C@]43C)[C@@H]12 (stereo not given in full) | -63.7% (active)
CN1CCc2c(sc3nc4n(-c5ccc(Cl)cc5)c(=O)[nH]n4c(=O)c23)C1 | 89.3% (inactive)
CN1CCN(Cc2ccc(NC(=O)c3cncc(C#Cc4ncc5cnccn45)c3)cc2C(F)(F)F)CC1 | 24.8% (inactive)
